# Measured values published in PubChem BioAssay (NCATS).
# Values without a mark were called inactive. Inconclusive results are not listed. Where a call stands in place of a potency, no number is given. Activity calls are given as the source filed them. Unless noted, calls come from the whole dose curve; as a rule, active = well fitted curve in the direction sought with a large enough effect; inconclusive = small, poorly fitted or top-dose-only effect, or another doubt; inactive = no such curve, though single readings can be large; an effect the other way counts as inactive or inconclusive.
# Experiments:
# [1] = target: Glutaminase kidney isoform, mitochondrial (Homo sapiens) (UniProt O94925); assay: qHTS for Inhibitors of Glutaminase (GLS): LOPAC Validation (AID 624146); note: nearly all actives have a fitted effect of over 60% in size; note: potency is the fitted concentration of half-maximal effect
# Chain of Glutaminase kidney isoform, mitochondrial (Homo sapiens) (O94925 whole entry, looked up, canonical isoform): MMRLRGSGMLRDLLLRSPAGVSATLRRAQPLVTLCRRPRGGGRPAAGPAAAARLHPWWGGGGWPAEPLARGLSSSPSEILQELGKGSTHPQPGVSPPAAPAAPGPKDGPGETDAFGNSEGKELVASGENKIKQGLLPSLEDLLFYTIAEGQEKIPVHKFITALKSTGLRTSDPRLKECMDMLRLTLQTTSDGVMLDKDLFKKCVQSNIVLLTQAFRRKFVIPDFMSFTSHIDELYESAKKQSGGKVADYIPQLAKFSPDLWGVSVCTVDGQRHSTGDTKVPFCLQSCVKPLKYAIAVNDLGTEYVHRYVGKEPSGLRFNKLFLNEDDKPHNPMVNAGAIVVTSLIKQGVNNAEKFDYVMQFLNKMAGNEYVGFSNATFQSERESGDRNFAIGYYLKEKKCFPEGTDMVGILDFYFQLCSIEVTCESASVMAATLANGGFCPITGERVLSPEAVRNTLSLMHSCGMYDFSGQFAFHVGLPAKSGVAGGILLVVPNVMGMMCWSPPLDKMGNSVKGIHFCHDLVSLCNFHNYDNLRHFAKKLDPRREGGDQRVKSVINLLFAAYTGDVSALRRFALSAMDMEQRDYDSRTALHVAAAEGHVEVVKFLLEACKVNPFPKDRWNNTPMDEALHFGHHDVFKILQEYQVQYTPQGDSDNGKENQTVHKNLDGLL
# How it was run: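 hKGA; 45 mM KH2PO4 pH 8.2 + 0.02% Tween-20; cpd via pin tool; 1 mM Gln soln; GluOx/HRP/Amplex Red; RT 30 min; fluor. t0 & final.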
# [2] = target: Glucagon-like peptide 1 receptor (Homo sapiens) (UniProt P43220); assay: qHTS of GLP-1 Receptor Agonists: LOPAC Validation (AID 624148);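 note: higher luminescence signal means agonism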
# Chain of Glucagon-like peptide 1 receptor (Homo sapiens) (P43220 whole entry, looked up): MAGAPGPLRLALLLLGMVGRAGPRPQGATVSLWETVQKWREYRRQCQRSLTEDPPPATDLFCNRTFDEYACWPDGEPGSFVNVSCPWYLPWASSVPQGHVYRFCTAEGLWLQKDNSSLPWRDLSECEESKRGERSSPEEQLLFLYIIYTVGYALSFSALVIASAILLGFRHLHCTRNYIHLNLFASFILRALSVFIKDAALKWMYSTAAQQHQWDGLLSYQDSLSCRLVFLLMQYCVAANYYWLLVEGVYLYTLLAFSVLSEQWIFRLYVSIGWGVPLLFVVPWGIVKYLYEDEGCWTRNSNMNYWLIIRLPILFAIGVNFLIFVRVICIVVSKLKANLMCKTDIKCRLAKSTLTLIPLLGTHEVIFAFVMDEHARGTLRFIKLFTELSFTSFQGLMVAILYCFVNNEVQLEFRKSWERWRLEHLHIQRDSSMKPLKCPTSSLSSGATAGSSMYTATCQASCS
# How it was run: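 HEK293 cells stably co-expressing GLP-1R and a cAMP-responsive luciferase reporter, plated 12 hours before compound, then incubated 4-6 hr at 37 deg C. Luminescence read 12 min after detection reagent.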
# [3] = qHTS of Nrf2 Activators: LOPAC Validation (AID 624149)
# How it was run: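 ARE reporter activation measured in AREc32 firefly luciferase cells after 24 hr compound exposure; Steady-Glo luminescence.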
# [4] = HTS Assay for Allosteric Antagonists of the Human D2 Dopamine Receptor: Hit Validation in HTRF (AID 624455); note: potency is the fitted concentration of half-maximal effect;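 note: stable D1 dopamine receptor cell line scored for blocking the D1 response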
# How it was run: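 Signal from an HTRF read-out in D1-expressing stable cells gave hit activity as inhibition of the D1 response.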
# [5] = qHTS assay for small molecule agonists of the antioxidant response element (ARE) signaling pathway (AID 651741; active = well fitted activation curve with a large enough effect in the signal ratio; the % refers to the signal ratio; note: potency is the fitted concentration of half-maximal effect)
# How it was run: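 HepG2 ARE-bla cells plated at 2,000 cells/well and incubated 5 h at 37 C/5% CO2 received 23 nL compound in DMSO. After 16 h at 37 C, LiveBLAzer B/G FRET substrate was applied for 2 h at room temperature and fluorescence read.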
# [6] = qHTS assay for small molecule activators of the nuclear factor-kappa B (NF-kB) signaling pathway (AID 651749; active = well fitted activation curve with a large enough effect in the signal ratio; the % refers to the signal ratio; note: series mostly up to about 77 µM); details: NF-kB-bla ME-180 cells, beta-lactamase FRET ratio, 16 h; stronger effect = higher value
# How it was run: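 Incubation lasted 16 hr at 37C in 5% CO2 after 23 nL compound addition to ME-180 NF-kB-bla cells. Activation appears as beta-lactamase-mediated FRET loss.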
# [7] = qHTS assay for small molecule disruptors of the mitochondrial membrane potential - 1 hr assay (AID 651754; calls by dose curve; note: nearly all actives have a fitted effect of over 35% in size)
# How it was run: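 Steps: seed HepG2 cells and let attach overnight; pin-transfer compound or vehicle; incubate 1 hr at 37C; add Mito-MPS dye for 30 min; read two-channel fluorescence for monomer and aggregate forms.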
# [8] = qHTS assay for small molecule disruptors of the mitochondrial membrane potential - 5 hr assay (AID 651755; calls by dose curve; note: nearly all actives have a fitted effect of over 40% in size)
# How it was run: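 HepG2 cells (2,000/well), attached overnight, exposed to compound 5 hr at 37C, then Mito-MPS dye 30 min. Fluorescence read for monomers (490/535 nm) and aggregates (540/590 nm).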
# [9] = target: Tumor necrosis factor (Homo sapiens) (UniProt P01375); assay: qHTS assay to identify small molecules that stimulate Tumor Necrosis Factor-alpha (TNF-alpha) secretion (AID 651757; active = well fitted curve in the direction sought with a large enough effect in the signal ratio; the % refers to the signal ratio)
# Chain of Tumor necrosis factor (Homo sapiens) (P01375 whole entry, looked up): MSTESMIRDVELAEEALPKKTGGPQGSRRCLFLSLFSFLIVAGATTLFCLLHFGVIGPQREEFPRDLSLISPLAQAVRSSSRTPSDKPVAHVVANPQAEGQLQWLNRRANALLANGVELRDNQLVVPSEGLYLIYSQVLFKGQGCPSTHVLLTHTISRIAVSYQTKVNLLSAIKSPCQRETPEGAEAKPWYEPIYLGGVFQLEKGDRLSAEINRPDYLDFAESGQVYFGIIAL
# How it was run: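 Secreted TNF-alpha from compound-treated THP-1 cells (17 hrs, 37 C) was quantified with a homogeneous time-resolved fluorescence antibody assay.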
# [10] = qHTS assay for environmental chemicals that activate the Aryl hydrocarbon Receptor (AhR) signaling pathway (AID 651777); details: 1A2-DRE human hepatoma cells, luciferase, 24 h; activation: stronger effect = higher value; note: nearly all actives have a fitted effect of over 15% in size
# How it was run: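 Concentration–response screening used 1,200 1A2-DRE cells per well, 24 hr compound exposure (37 C, 5% CO2), and One-Glo luminescence as the AhR-driven CYP1A2 reporter signal.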
# [11] = target: Peroxisome proliferator-activated receptor alpha (Homo sapiens) (UniProt Q07869); assay: qHTS assay for small molecule agonists of the peroxisome proliferator-activated receptor alpha (PPARalpha) signaling pathway (AID 651778); details: PathHunter PPARalpha complementation, chemiluminescence, 6 h; stronger effect = higher value
# Chain of Peroxisome proliferator-activated receptor alpha (Homo sapiens) (Q07869 whole entry, looked up, the tested form may be a part): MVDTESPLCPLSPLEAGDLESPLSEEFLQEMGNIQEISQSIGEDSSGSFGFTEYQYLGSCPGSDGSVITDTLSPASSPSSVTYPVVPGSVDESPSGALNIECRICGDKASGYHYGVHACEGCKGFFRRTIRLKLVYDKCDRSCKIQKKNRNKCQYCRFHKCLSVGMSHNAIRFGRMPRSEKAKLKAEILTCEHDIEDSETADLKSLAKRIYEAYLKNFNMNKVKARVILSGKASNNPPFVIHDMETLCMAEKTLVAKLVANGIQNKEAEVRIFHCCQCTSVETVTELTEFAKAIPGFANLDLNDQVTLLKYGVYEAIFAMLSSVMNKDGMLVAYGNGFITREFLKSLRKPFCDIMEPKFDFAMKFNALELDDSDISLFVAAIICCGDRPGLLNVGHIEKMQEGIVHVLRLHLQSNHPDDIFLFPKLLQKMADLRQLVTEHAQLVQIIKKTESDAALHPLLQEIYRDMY
# How it was run: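 Enzyme-fragment complementation assay in which ligand-bound PPARalpha translocates and forms an active enzyme that generates chemiluminescence. Cells were plated overnight, exposed to compound for 6 hr at 37 C, and then given detection reagent for 60 min at room temperature.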
# [12] = qHTS of Trypanosoma Brucei Inhibitors: LOPAC Validation (AID 624147)
# How it was run: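 Glycolytic pyruvate kinase of T. brucei was incubated with substrate, test compound and 130 uM ADP for 45 minutes at room temperature. Luminescent Kinase-Glo Plus signal was measured after 10 minutes.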
# [13] = target: Arylsulfatase A (Homo sapiens) (UniProt P15289); assay: qHTS screen for enhancers of Arylsulfatase A (ASA1): LOPAC Validation Assay (AID 720538); note: potency is the fitted concentration of half-maximal effect
# Chain of Arylsulfatase A (Homo sapiens) (P15289 whole entry, looked up): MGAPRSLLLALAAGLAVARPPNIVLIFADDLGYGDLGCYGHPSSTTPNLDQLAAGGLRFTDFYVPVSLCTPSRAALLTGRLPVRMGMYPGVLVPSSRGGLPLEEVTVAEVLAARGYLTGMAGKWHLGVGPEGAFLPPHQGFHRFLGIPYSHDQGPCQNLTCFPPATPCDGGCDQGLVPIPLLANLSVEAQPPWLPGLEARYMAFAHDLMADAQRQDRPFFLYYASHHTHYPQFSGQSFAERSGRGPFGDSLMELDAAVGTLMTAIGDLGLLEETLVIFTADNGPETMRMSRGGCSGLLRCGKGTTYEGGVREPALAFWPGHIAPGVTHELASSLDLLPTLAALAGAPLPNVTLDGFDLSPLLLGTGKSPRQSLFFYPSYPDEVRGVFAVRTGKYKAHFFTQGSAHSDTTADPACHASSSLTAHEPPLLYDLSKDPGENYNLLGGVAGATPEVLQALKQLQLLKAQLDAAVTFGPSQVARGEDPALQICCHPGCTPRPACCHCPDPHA
# How it was run: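 Cell-based enhancement test: residual ASA activity in SV40-transformed I179S patient fibroblasts is measured by pNCS turnover (0.5mM final, 14h, room temperature) following 48h compound incubation; higher fluorescence indicates activation.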
structure (smiles),measurement,setting,value
O=C1C=CC(=O)C=C1,Potency,[1],inactive
same,outcome,[2],inactive
same,Potency,[3],inactive
same,Potency,[4],inactive
same,Potency,[5],47.3 µM (active)
same,activation,[6],-1.25%
same,Potency,[7],inactive
same,Potency,[8],inactive
same,outcome,[9],inactive
same,activation,[10],1.56%
same,max response,[11],-5.62%
CN1CCc2cc(O)cc3c2[C@H]1Cc1ccc(O)c(O)c1-3,Potency,[1],2.24 µM (active)
same,outcome,[2],inactive
same,Potency,[3],inactive
COc1ccc(CNC(=O)/C=C/c2ccc3[nH]cc(CCN(C)C)c3c2)cc1,Potency,[1],inactive
same,Potency,[12],inactive
same,outcome,[2],inactive
same,Potency,[3],inactive
same,Potency,[4],inactive
same,Potency,[13],inactive
CCCn1c(=O)c2[nH]c(C3CCCC3)nc2n(CCCOC(=O)c2ccc(S(=O)(=O)F)cc2)c1=O,Potency,[1],inactive
same,Potency,[12],inactive
same,outcome,[2],inactive
same,Potency,[3],inactive
same,Potency,[4],inactive
same,Potency,[13],inactive
Oc1ccc2c3c1O[C@H]1c4oc5ccccc5c4C[C@@]4(O)C(C2)N(CC2CC2)CCC314 (stereo partly specified),Potency,[1],8.91 µM (active)
same,Potency,[12],inactive
same,outcome,[2],inactive
same,Potency,[3],inactive
same,Potency,[4],inactive
same,Potency,[13],inactive
Cc1o[nH]c(=O)c1CC(N)C(=O)O (stereo unspecified),Potency,[1],inactive
same,Potency,[12],inactive
same,outcome,[2],inactive
same,Potency,[3],inactive
same,Potency,[4],inactive
same,Potency,[13],inactive
C=CCN1CCc2cccc3c2[C@H]1Cc1ccc(O)c(O)c1-3,Potency,[1],0.891 µM (active)
same,outcome,[2],inactive
same,Potency,[3],inactive
same,Potency,[4],0.0517 µM (active)
NC(Cc1cc(O)c(O)cc1O)C(=O)O (stereo unspecified),Potency,[1],inactive
same,Potency,[12],inactive
same,outcome,[2],inactive
same,Potency,[3],inactive
same,Potency,[4],inactive
same,Potency,[13],16.9 µM (active)
CC(N)Cc1c[nH]c2ccc(O)cc12 (stereo unspecified),Potency,[1],0.794 µM (active)
same,Potency,[12],inactive
same,outcome,[2],inactive
same,Potency,[3],inactive
same,Potency,[4],inactive
same,Potency,[13],9.53 µM (active)
O=[N+]([O-])c1cc(O)c(O)c([N+](=O)[O-])c1,Potency,[1],12.6 µM (active)
same,Potency,[12],inactive
same,outcome,[2],inactive
same,Potency,[3],inactive
same,Potency,[4],inactive
same,Potency,[13],19 µM (active)
NCC(CP(=O)(O)O)c1ccc(Cl)cc1 (stereo unspecified),Potency,[1],inactive
same,Potency,[12],inactive
same,outcome,[2],inactive
same,Potency,[3],inactive
same,Potency,[4],inactive
same,Potency,[13],inactive
CC(C)NP(=O)(NC(C)C)OP(=O)(NC(C)C)NC(C)C,Potency,[1],inactive
same,Potency,[12],inactive
same,outcome,[2],inactive
same,Potency,[3],inactive
same,Potency,[4],inactive
same,Potency,[13],inactive
CN1CCc2cccc(Cl)c2CC1,Potency,[1],inactive
same,Potency,[12],inactive
same,outcome,[2],inactive
same,Potency,[3],inactive
same,Potency,[13],inactive
CC(N)[C@H](O)c1ccc(O)c(O)c1 (stereo partly specified),Potency,[1],inactive
same,Potency,[12],inactive
same,Potency,[3],inactive
same,Potency,[4],inactive
C[C@@H]1O[C@H](C[N+](C)(C)C)CS1,Potency,[1],inactive
same,Potency,[12],inactive
same,outcome,[2],inactive
same,Potency,[3],inactive
same,Potency,[4],inactive
same,Potency,[13],inactive
COc1ccc2c(c1)[C@@]13CCCC[C@H]1[C@@H](C2)NCC3,Potency,[1],inactive
same,Potency,[12],inactive
same,outcome,[2],inactive
same,Potency,[3],inactive
same,Potency,[4],inactive
same,Potency,[13],inactive
O=[N+]([O-])/C=C/c1ccc2c(c1)OCO2,Potency,[1],12.6 µM (active)
same,outcome,[2],inactive
same,Potency,[3],inactive
same,Potency,[4],inactive
CCCN(CCC)C1CCc2cccc(O)c2C1 (stereo unspecified),Potency,[1],inactive
same,Potency,[12],inactive
same,outcome,[2],inactive
same,Potency,[3],inactive
same,Potency,[13],inactive
CC(Cc1ccc(OCC(=O)O)cc1)NCC(O)c1cccc(Cl)c1 (stereo unspecified),Potency,[1],inactive
same,Potency,[12],inactive
same,Potency,[3],inactive
same,Potency,[4],inactive
same,Potency,[13],inactive
CCOC(=O)c1ncn2c1[C@@H]1CCCN1C(=O)c1cc(OC)ccc1-2,Potency,[1],inactive
same,Potency,[12],inactive
same,outcome,[2],inactive
same,Potency,[3],inactive
same,Potency,[4],inactive
same,Potency,[13],inactive
N[C@@]1(C(=O)O)CC[C@@H](C(=O)O)C1,Potency,[1],inactive
same,Potency,[12],inactive
same,outcome,[2],inactive
same,Potency,[3],inactive
same,Potency,[4],inactive
same,Potency,[13],inactive
C=CCN1C[C@@H](C)N([C@H](c2ccc(C(=O)N(CC)CC)cc2)c2cccc(OC)c2)C[C@@H]1C,Potency,[1],inactive
same,Potency,[12],inactive
same,outcome,[2],inactive
same,Potency,[3],inactive
same,Potency,[4],inactive
same,Potency,[13],inactive
OC1CCCCC1N1CCC(c2ccccc2)CC1 (stereo unspecified),Potency,[1],inactive
same,Potency,[12],inactive
same,outcome,[2],inactive
same,Potency,[3],inactive
same,Potency,[4],inactive
same,Potency,[13],inactive
CC(C)(C)c1o[nH]c(=O)c1CC(N)C(=O)O (stereo unspecified),Potency,[1],inactive
same,Potency,[12],inactive
same,outcome,[2],inactive
same,Potency,[3],inactive
same,Potency,[4],inactive
same,Potency,[13],inactive
C[N+](C)(C)CC#CCN1CCCC1=O,Potency,[1],inactive
same,Potency,[12],inactive
same,outcome,[2],inactive
same,Potency,[3],inactive
same,Potency,[4],inactive
same,Potency,[13],inactive
Nc1ccc(CCN2CCN(c3cccc(C(F)(F)F)c3)CC2)cc1,Potency,[1],inactive
same,Potency,[12],inactive
same,outcome,[2],inactive
same,Potency,[3],inactive
same,Potency,[4],inactive
same,Potency,[13],inactive
CN1CC[C@@]2(C)c3cc(O)ccc3N(C)C12 (stereo partly specified),Potency,[1],10 µM (active)
same,Potency,[12],inactive
same,outcome,[2],inactive
same,Potency,[3],inactive
same,Potency,[4],inactive
same,Potency,[13],inactive
CCN(CCCl)Cc1ccccc1Br,Potency,[1],inactive
same,Potency,[12],inactive
same,outcome,[2],inactive
same,Potency,[3],inactive
same,Potency,[4],inactive
same,Potency,[13],inactive
